The results in this text go back to PubChem BioAssay (NCATS).

Records with an inconclusive call do not appear. The source made the active and inactive calls. Unless noted, the call rests on the fitted dose curve; in most records, active means well fitted curve in the direction sought with a large enough effect; inconclusive means small, poorly fitted or top-dose-only effect, or another doubt; inactive means no such curve, though single readings can be large; an effect the other way counts as inactive or inconclusive.

Test [1] is described as follows: S16 Schwann cell PMP22 intronic element beta-lactamase assay (AID 624044; calls by dose curve;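 further: 0% = DMSO and -100% = potassium clavulanate positive control; nearly all actives have a fitted effect of over 15% in size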). Summed up: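 Rat S16 Schwann cells with beta-Lac driven by a PMP22 intronic element, compound-treated 24 h at 37 °C. LiveBLAzer FRET B/G read: 460 nm normalized to potassium clavulanate vs DMSO; 535 nm FRET as viability; concentration-effect curves classified.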
The next test concerns CP215. Nature of the test: qHTS profiling for inhibitors of Plasmodium falciparum proliferation (AID 504749). Further: nearly all actives have a fitted effect of over 60% in size. Further: potency means the concentration at half of the fitted maximal effect. The settings on record: P. falciparum in erythrocytes, SYBR Green DNA, 72 h; series mostly up to 28.7 µM. Summed up: (§1)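 P. falciparum-infected erythrocytes (0.3% parasitemia, 2.5% hematocrit final) were exposed to compounds for 72 h at 37 C in 5% CO2, then lysed with SYBR Green buffer overnight at room temperature; parasite DNA fluorescence was normalized to artemisinin and DMSO controls.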
(In general: Quantitative high-throughput screening tests each substance at several concentrations.)

The subject of a further test is CP262. The description is as above. The settings on record: P. falciparum in erythrocytes, SYBR Green DNA, 72 h; series mostly up to 28.7 µM. Summed up: as §1
In a further test the test system is CP266. The test is described as above. The conditions noted are these: P. falciparum in erythrocytes, SYBR Green DNA, 72 h; series mostly up to 28.7 µM. Summed up:
as §1

Another test relates to CP315. Described as above. The settings on record: P. falciparum in erythrocytes, SYBR Green DNA, 72 h; series mostly up to 28.7 µM. Summed up: as §1
The next test deals with CP325. Described as above. The settings on record: P. falciparum in erythrocytes, SYBR Green DNA, 72 h; series mostly up to 28.7 µM. Summed up:
as §1

In the next test the test system is FAB9. The test is described as above. The conditions noted are these: P. falciparum in erythrocytes, SYBR Green DNA, 72 h; series mostly up to 28.7 µM. Summed up: as §1
The subject of the next test is ICS. The test is described as above. The conditions noted are these: P. falciparum in erythrocytes, SYBR Green DNA, 72 h; series mostly up to 28.7 µM. Summed up: as §1
The subject of a further test is JCK. Described as above. The conditions noted are these: P. falciparum in erythrocytes, SYBR Green DNA, 72 h; series mostly up to 28.7 µM. Summed up: as §1
The test system of the next test is TAB165. The test is described as above. The conditions noted are these: P. falciparum in erythrocytes, SYBR Green DNA, 72 h; series mostly up to 28.7 µM. Summed up: as §1
A short description of test [2]: Primary qHTS for inhibitors of nuclear receptor binding SET domain protein 2 (NSD2) in an isogenic RCH-ACV NSD2 p.E1099K mutant (9B) (AID 1645876). Further: potency means the concentration at half of the fitted maximal effect; nearly all actives have a fitted effect of over 70% in size.
In test [3] the target is Tyrosine-protein kinase Yes (Homo sapiens) (UniProt P07947). The test is described as follows: qHTS for small molecule inhibitors of Yes1 kinase: Primary Screen (AID 686947). Further: potency means the concentration at half of the fitted maximal effect; nearly all actives have a fitted effect of over 60% in size. Summed up: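 ADP-Glo luminescence readout; final 4 nM Yes1, 0.1 mM ATP, 0.3 mg/mL poly(E4Y), Tris pH 7.5, MgCl2, DTT, Brij-35. 20 min compound preincubation, 60 min reaction at RT. Normalized to DMSO wells with and without enzyme.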
Tyrosine-protein kinase Yes (Homo sapiens), sequence (P07947 whole entry, looked up): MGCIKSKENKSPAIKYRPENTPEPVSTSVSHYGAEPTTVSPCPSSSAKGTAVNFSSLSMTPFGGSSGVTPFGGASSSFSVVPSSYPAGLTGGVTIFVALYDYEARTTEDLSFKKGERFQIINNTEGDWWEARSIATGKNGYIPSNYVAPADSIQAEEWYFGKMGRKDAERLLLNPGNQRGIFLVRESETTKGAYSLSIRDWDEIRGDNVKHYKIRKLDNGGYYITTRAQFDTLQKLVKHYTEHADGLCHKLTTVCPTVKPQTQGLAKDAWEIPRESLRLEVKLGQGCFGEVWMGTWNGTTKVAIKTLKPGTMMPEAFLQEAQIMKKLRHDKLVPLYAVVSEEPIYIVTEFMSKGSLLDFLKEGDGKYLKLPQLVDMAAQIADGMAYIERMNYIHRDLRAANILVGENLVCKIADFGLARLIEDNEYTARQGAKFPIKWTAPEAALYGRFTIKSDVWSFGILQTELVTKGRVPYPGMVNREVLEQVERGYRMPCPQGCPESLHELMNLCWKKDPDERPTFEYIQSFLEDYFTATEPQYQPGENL

The nature of test [4]: qHTS for small molecule inhibitors of Yes1 kinase: Counter Assay (AID 686950).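 Further: no kinase present so only ADP-Glo detection of a fixed ADP amount is tested; luminescence from ADP-Glo reporting ADP in a fixed ATP and ADP mixture; 0% = DMSO wells with ATP plus ADP and -100% = ATP-only wells without ADP.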 Summed up:
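Enzyme-free ADP-Glo interference check: compounds were preincubated 20 min in buffer, then an ATP/ADP mix (0.08 mM ATP, 0.02 mM ADP final) was added for 60 min at room temperature before two-step ADP-Glo luminescence detection.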

A short description of test [5]: qHTS assay for small molecule antagonists of peroxisome proliferator-activated receptor delta signaling (AID 588535; active means well fitted inhibition curve with a large enough effect in the signal ratio, with a control signal flat, not every such curve was filed as active; the % refers to the signal ratio;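 on max response: cells co-treated with a PPAR-delta agonist as stimulator during compound exposure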). The settings on record: HEK293T PPARd-UAS-bla, beta-lactamase FRET ratio, 18 h; 460 nm channel. Summed up:
(§2)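 GeneBLAzer PPAR-delta-UAS-bla HEK293T cells in medium with 2% charcoal/dextran FBS were preincubated 5 hrs at 37 C, then given compounds, incubated 18 hrs at 37 C, and read by CCF4 beta-lactamase fluorescence; IC50 from Hill fits.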

Test [6] concerns the target Peroxisome proliferator-activated receptor delta (Homo sapiens) (UniProt Q03181). The test is described as above. Summed up:
as §2

For test [7], the target named is Vitamin D3 receptor (Homo sapiens) (UniProt P11473). The test is described as follows: qHTS assay for small molecule antagonists of vitamin D receptor signaling (AID 588541; calls by dose curve;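 further: receptor activated by calcitriol during compound treatment; on the % scale 0 is the no-effect control and ±100 the full control effect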). Summed up:
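VDR-UAS-bla HEK293T cells (2000/well, 2% charcoal-stripped FBS) were treated with titrated compounds plus 1-alpha,25-dihydroxyvitamin D3 (50 nM or 3 nM final) for 16 h at 37 C. CCF4 beta-lactamase fluorescence was read; Hill fits gave IC50.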

For test [8] the target is unchanged. The test is described as follows: qHTS assay for small molecule agonists of vitamin D receptor signaling (AID 588543; calls by dose curve;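 further: 0% = DMSO basal and 100% = reference agonist control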). Summed up:
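Reporter cells (HEK293T, VDR-UAS-bla) were seeded in medium with 2% charcoal-stripped serum and incubated 5 h, then compounds in concentration series were added for 16 h at 37 °C. Stimulation was scaled between DMSO basal and 50 nM 1α,25-dihydroxyvitamin D3.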

Test [9] deals with Thyroid hormone receptor beta (Homo sapiens) (UniProt P10828). The test is described as follows: qHTS assay for small molecule antagonists of thyroid hormone receptor beta signaling (AID 588547; active means well fitted inhibition curve with a large enough effect in the signal ratio, with a control signal flat, not every such curve was filed as active; the % refers to the signal ratio;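 further: cells stimulated with 0.4 nM T3 agonist during compound exposure; on the % scale 0 is the no-effect control and ±100 the full control effect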). The conditions noted are these: TR-UAS-bla HEK293, beta-lactamase ratio, antagonist mode, 18 h. Summed up:
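TR-UAS-bla GripTite HEK293 cells in 2% charcoal/dextran FBS medium were preincubated 4 h at 37 C, given compound (0.59 nM to 92 uM) plus 0.4 nM T3 (final) for 18 h, then CCF4 for 2 h at RT; Hill fit gave IC50.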

The target in test [10] is Nuclear receptor subfamily 1 group I member 2 (Rattus norvegicus) (UniProt Q9R1A7). Nature of the test: qHTS assay for small molecule activators of the rat pregnane X receptor (rPXR) signaling pathway (AID 651751; call rule not given here; further: 0% is about no effect). The conditions noted are these: rPXR reporter cells, luciferase (One-Glo), 24 h.
Nuclear receptor subfamily 1 group I member 2 (Rattus norvegicus), sequence (Q9R1A7 whole entry, looked up): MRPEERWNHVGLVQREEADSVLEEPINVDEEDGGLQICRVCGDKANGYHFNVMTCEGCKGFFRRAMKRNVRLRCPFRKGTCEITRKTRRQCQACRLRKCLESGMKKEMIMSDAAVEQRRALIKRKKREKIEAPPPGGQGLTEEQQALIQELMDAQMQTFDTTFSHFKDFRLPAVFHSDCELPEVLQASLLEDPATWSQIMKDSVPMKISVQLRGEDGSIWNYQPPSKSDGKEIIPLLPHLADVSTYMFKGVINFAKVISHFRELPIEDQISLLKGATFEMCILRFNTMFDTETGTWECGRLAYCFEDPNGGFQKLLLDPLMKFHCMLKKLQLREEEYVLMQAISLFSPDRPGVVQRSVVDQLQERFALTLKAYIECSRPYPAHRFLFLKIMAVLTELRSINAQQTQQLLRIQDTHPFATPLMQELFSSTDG
Test [11] in a line: qHTS assay for small molecule activators of the human pregnane X receptor (PXR) signaling pathway (AID 720659; call rule not given here; further: 0% is about no effect).

Vitamin D3 receptor (Homo sapiens), sequence (P11473 whole entry, looked up): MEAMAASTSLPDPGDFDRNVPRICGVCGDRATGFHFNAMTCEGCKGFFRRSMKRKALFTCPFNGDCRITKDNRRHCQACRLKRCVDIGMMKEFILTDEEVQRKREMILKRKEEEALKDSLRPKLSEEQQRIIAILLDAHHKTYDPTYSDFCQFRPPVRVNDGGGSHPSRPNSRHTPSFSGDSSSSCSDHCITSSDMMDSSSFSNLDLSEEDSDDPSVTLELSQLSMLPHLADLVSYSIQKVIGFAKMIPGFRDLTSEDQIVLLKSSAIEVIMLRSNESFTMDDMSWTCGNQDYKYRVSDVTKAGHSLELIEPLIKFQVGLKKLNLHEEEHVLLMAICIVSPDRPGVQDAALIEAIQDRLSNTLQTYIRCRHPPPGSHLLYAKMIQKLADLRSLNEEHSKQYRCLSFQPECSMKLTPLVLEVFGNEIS
Peroxisome proliferator-activated receptor delta (Homo sapiens), sequence (Q03181 whole entry, looked up): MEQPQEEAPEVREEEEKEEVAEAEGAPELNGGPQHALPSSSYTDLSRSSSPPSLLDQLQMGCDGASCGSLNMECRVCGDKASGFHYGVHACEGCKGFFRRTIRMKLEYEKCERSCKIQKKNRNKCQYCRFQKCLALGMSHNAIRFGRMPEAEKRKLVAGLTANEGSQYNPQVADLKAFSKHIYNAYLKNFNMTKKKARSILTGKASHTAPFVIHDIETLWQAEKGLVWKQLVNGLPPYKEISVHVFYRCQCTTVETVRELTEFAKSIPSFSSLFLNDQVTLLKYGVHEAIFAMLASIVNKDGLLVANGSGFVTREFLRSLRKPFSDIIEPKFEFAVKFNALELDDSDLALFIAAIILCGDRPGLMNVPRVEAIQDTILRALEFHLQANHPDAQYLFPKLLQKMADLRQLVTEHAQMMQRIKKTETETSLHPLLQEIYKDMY
Thyroid hormone receptor beta (Homo sapiens), sequence (P10828 whole entry, looked up): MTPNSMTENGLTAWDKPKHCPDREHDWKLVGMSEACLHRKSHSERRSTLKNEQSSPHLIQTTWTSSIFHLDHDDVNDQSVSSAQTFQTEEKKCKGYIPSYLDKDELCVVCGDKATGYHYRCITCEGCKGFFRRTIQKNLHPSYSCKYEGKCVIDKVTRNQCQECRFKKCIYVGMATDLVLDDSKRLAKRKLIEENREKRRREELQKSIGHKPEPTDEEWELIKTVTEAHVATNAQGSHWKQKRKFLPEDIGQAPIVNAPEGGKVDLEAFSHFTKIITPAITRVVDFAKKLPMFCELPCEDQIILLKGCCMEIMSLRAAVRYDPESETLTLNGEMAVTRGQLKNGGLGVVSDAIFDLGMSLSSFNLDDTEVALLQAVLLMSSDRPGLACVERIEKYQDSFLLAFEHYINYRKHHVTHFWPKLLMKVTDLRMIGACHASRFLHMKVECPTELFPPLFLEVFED

As to `CCOC(=O)C(CCc1ccccc1)NC1CCc2ccccc2N(CC(=O)O)C1=O` (stereo not given), the Potency entry (in [1]; in the test with CP215; in the test on CP262; with CP266; in the test on CP315; with CP325) was “inactive” throughout. Moreover, the Potency entry in the test on FAB9 and in the test with JCK was “inactive” throughout. For the same compound, the Potency in the test on ICS was 6.31 µM (active); in the test with TAB165, 11.2 µM (active).

As to `Cc1ccc(-c2nn(C(C)(C)C)c3ncnc(N)c23)cc1`, in [2], the Potency was 7.31 µM (active).

In the case of `Fc1ccc(-c2nc3n(c2-c2ccncc2)CCS3)cc1`, the Potency in test [3] is 0.519 µM (active). For the same compound, the result in test [4] was inactive.

Regarding `CC(C)=CCC/C(C)=C/CC/C(C)=C/CO`, the max response is -3.54% in [5] and -1.6% (inactive) in [10]. Besides, the result in test [6], in test [8] and in test [11] was inactive. Moreover, the Potency result in [7] is “inactive”. Further, the activity change % (negative = inhibition) in test [9] is 1.19% (inactive).
